{"source": "PubChem BioAssay (NCATS)", "note": "Records with an inconclusive call do not appear. Entries that show only a call come without a potency. Values without a mark were called inactive. Calls of active or inactive are those of the source. The call rests on the fitted dose curve; in most records, active means well fitted cell-killing curve with a large enough effect; inconclusive means small, poorly fitted or top-dose-only effect; inactive means flat fitted curve, though single readings scatter. Potency means the concentration at half of the fitted maximal effect.", "data": [{"assay": "NCATS anti-infectives library activity on HEK293 viability as a counter-qHTS vs the C. elegans viability qHTS (AID 1745854)", "conditions": "HEK293 viability counter-screen; series mostly up to 41.8 µM", "text": "Assay Development and Screening Technology Laboratory (ADST)\nNational Center for Advancing Translational Sciences (NCATS), Rockville, MD\nNational Institute of Health (NIH), Bethesda, Maryland\nCaenorhabditis elegans has helped elucidate the evolutionarily conserved genetics underlying pathways and cellular processes implicated in human disease and may be ideally positioned to reveal novel pharmacological properties of exiting drugs. The organism's short life cycle and microscopic size is applicable to the technical requirements of high-throughput screening. Here a quantitative high-throughput screening (qHTS)-based forward chemical biology platform has been developed using C. elegans. 384-well microtiter plate laser scanning cytometry was used in the rapid detection and quantification of the fluorescent protein-encoded phenotype to score worm viability. In a proof-of-concept study, the pharmacological qHTS profile obtained from a library of 643 anti-infective compounds.\n1. Inglese, J., Auld, D. S., Jadhav, A., Johnson, R. L., Simeonov, A., Yasgar, A., Zheng, W., and Austin, C. P. (2006) Quantitative high-throughput screening: A titration-based approach that efficiently identifies biological activities in large chemical libraries, P Natl Acad Sci USA 103, 11473-11478.\n2. Auld, D. S., Johnson, R. L., Zhang, Y. Q., Veith, H., Jadhav, A., Yasgar, A., Simeonov, A., Zheng, W., Martinez, E. D., Westwick, J. K., Austin, C. P., and Inglese, J. (2006) Fluorescent protein-based cellular assays analyzed by laser-scanning microplate cytometry in 1536-well plate format, Method Enzymol 414, 566-589.\n3. Zuck, P., Lao, Z., Skwish, S., Glickman, J. F., Yang, K., Burbaum, J., and Inglese, J. (1999) Ligand-receptor binding measured by laser-scanning imaging, Proc Natl Acad Sci U S A 96, 11122-11127.\nPROTOCOL TABLE (as described by Inglese J, Shamu CE and Guy RK. 2007)\nSEQUENCE No. (e.g., 1, 2, 3, etc.); […] (e.g., C. elegans, Compounds, Incubation, Read, etc.); VALUE and DESCRIPTION.\n1. Compounds. Library compounds and digitonin control added at 25 nL per well to 7 assay ready 1536-well Greiner white/solid bottom high base, TC plates and two DMSO control plates, transferred by Echo acoustic dispenser.\n2. Cells. Seed 1500 HEK293 per well in 6 uL into assay ready Greiner 1536-well plates.\n3. Incubation. Incubate plated cells with compounds at 37C in 5% CO2, 95% RH for 24 hr.\n4. Reagent. Add 4 uL of CellTiter-Glo reagent from Promega per well of Greiner 1536-well plates with BioRAPTR FRD.\n5. Incubation. Incubate treated cells at room temperature for 10 min., protect from light.\n6. Detector. CellTiter-Glo luminescence measured using CCD-based camera (Viewlux) with settings as follows: Exposure, 1 sec; Gain, High; Speed, Slow; Binning, 2X.\nNOTES (numbers refer to Sequence numbers above; values are from representative experiments)\n1. NIH Anti-Infectives library pre-dispensed into 7 assay ready 1536-well Greiner white/solid bottom high base, TC plates with Echo 555 acoustic dispenser. Most compounds dispensed at 10 mM high concentration and plated in 7-pt 1:5 inter-plate titration at 25 nl / well for a final assay concentration range of 41.7 uM - 2.7 nM. Two 1536-well Greiner assay plates of DMSO plated as screening controls to be read at the beginning and the end of the screen. Controls included DMSO vehicle control added at 25 nl/well to each well of column 1 and […] (83.3 uM final assay concentration), and Digitonin titrated 1:2 at 25 nl/ well to column 4 in duplicate for a final assay concentration range of 83.3 uM - 2.5 nM.\n2. HEK293 cells grown for 48 hr in one T175 culture flask in DMEM high glucose media supplemented with 10% FBS and 1% Pen/Strep antibiotic. Cells trypsinized and diluted in 10 ml supplemented media, strained through 40 µm cell strainer, and diluted to a total volume of 40 ml with supplemented media. […]", "values": [{"compound": "CCCc1nc(C(C)(C)O)c(C(=O)O)n1Cc1ccc(-c2ccccc2-c2nn[nH]n2)cc1", "Potency": "inactive"}, {"compound": "CC(C)C[C@H](NC(=O)[C@@H](NC(=O)c1cccc(-c2ccccc2)n1)[C@@H](C)O)B(O)O", "Potency": "inactive"}, {"compound": "c1ccc(CNc2nc(NCc3ccccc3)c3ccccc3n2)cc1", "Potency": "22.4 µM (active)"}, {"compound": "CN(C)c1ccc(C(=O)NCCCCCCC(=O)NO)cc1", "Potency": "inactive"}, {"compound": "Cn1cc(CNCC2CCN(c3ncc(C(=O)NO)cn3)CC2)c2ccccc21", "Potency": "inactive"}, {"compound": "Nc1ccn(C[C@@H](CO)OCP(=O)(O)O)c(=O)n1", "activity change, negative = cytotoxicity": "2.29% [at 8.35 µM]"}, {"compound": "O=c1[nH]c(=O)n([C@H]2C[C@@H](O)[C@@H](CO)O2)cc1C=CBr", "Potency": "inactive"}, {"compound": "Nc1ccc(C(=O)Nc2cccc(-c3nc(N4CCOCC4)c4oc5ncccc5c4n3)c2)cn1", "Potency": "inactive"}, {"compound": "c1cc(CN2CCCNCCNCCCNCC2)ccc1CN1CCCNCCNCCCNCC1", "Potency": "inactive"}, {"compound": "CCS(=O)(=O)Nc1ccc2[nH]c(O)c(C(=Nc3ccc(CN4CCCCC4)cc3)c3ccccc3)c2c1", "Potency": "2 µM (active)"}, {"compound": "CCC(C(=O)O)C1CCC(C)C(C(C)C(O)C(C)C(=O)C(CC)C2OC3(C=CC(O)[C@@]4(CC[C@](C)(C5CC[C@@](O)(CC)C(C)O5)O4)O3)C(C)CC2C)O1", "note": "(some centres undefined)", "activity change, negative = cytotoxicity": "-17.2% [at 0.334 µM]"}, {"compound": "O=C1c2cccc(O)c2C(=O)c2c(O)cc(CO)cc21", "Potency": "inactive"}, {"compound": "C[C@H](NC(=O)Cc1cc(F)cc(F)c1)C(=O)N[C@H](C(=O)OC(C)(C)C)c1ccccc1", "Potency": "inactive"}, {"compound": "CCOC(=O)C=C[C@H](C[C@@H]1CCNC1=O)NC(=O)[C@@H](CC(=O)[C@@H](NC(=O)c1cc(C)on1)C(C)C)Cc1ccc(F)cc1", "Potency": "inactive"}, {"compound": "Cc1cc(O)c2c(c1)C(=O)c1cccc(O)c1C2=O", "Potency": "inactive"}, {"compound": "C=Cc1c(C)c2cc3nc(cc4[nH]c(cc5nc(cc1[nH]2)C(C)=C5CCC(=O)O)c(CCC(=O)OC)c4C)[C@@]1(C)C3=CC=C(C(=O)OC)[C@H]1C(=O)OC", "Potency": "inactive"}, {"compound": "C[C@H](NCc1ccc(OCc2cccc(F)c2)cc1)C(N)=O", "Potency": "inactive"}, {"compound": "C[C@H](NC(=O)[C@@H](O)c1cc(F)cc(F)c1)C(=O)N[C@@H]1C(=O)N(C)c2ccccc2-c2ccccc21", "Potency": "inactive"}, {"compound": "C=C(C)[C@@H]1CC[C@]2(C(=O)O)CC[C@]3(C)[C@H](CC[C@@H]4[C@@]5(C)CC[C@H](O)C(C)(C)[C@@H]5CC[C@]43C)[C@@H]12", "Potency": "inactive"}]}]}
